From PubChem BioAssay
In the library only some 2.7% were active in any assay of this set; here they are far more common.
Nrf2 activator = activators of Nrf2 (ARE) signaling; 410,000 compounds, 0.31% hits; AREc32 ARE-luciferase reporter (MCF7-derived line), luminescence, 24 h; AID 624171; Potency, µM (doses to about 46.1 µM), inactives show top-dose activation, hits mostly activators; also: potency is read from the fitted curve at half-maximal effect; % of control where 0% means no effect; nearly all actives have a fitted effect of over 65% in size
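For detection, Steady-Glo was added and plates sat 30 min at RT; before that, AREc32_Fluc cells grown overnight in OPTI-MEM/5% FBS had been treated with 23 nL compound for 24 hr at 37 deg C.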
mIDH1 inhibitor = inhibitors of human mutant IDH1 R132H. O75874. IDH1-R132H enzyme, NADPH consumption, diaphorase/resazurin fluorescence. Potency, µM (doses to about 76.6 µM), inactives show top-dose activity change, negative = inhibition, actives largely listed as inhibitors. 390,000 compounds, 0.093% hits; also: potency is read from the fitted curve at half-maximal effect; % is scaled to controls: 0 for no effect and ±100 for the full control effect; nearly all actives have a fitted effect of over 65% in size
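IDH1-R132H (0.5 ug/mL) preincubated 30 min with compound, then NADPH (0.016 mM) and alpha-KG (2 mM) added; 80 min at RT, pH 7.5. Remaining NADPH coupled via diaphorase/resazurin to fluorescence (540/590 nm); concentration-response curves normalized to no-enzyme control.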
Nrf2 block = Nrf2 pathway inhibition; A549 ARE-Fluc reporter, luciferase luminescence, 18-24 h; Potency, µM (doses to about 46 µM), inactives show top-dose activity change, negative = inhibition, most hits filed as inhibitors; 360,000 compounds, 2.1% hits; also: potency is read from the fitted curve at half-maximal effect; % is scaled to controls: 0 for no effect and ±100 for the full control effect; nearly all actives have a fitted effect of over 60% in size
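Concentration-response testing used A549 ARE_Fluc cells at 5000 cells/well. Following an 18-24 h compound incubation, viability was read by fluorescence (Ex 405/Em 525) and luciferase output by luminescence.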
ALOX12 inh = ALOX12 (human) lipoxygenase inhibition. Potency, µM (doses to about 108 µM), for inactives: at the highest dose activity change, negative = inhibition, most hits filed as inhibitors. 580,000 compounds, 1.1% hits. P18054. purified 12hLO, xylenol orange hydroperoxide absorbance; also: potency is read from the fitted curve at half-maximal effect; % is scaled to controls: 0 for no effect and ±100 for the full control effect
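Hydroperoxide product was detected by ferrous iron/xylenol orange as the 573 to 405 nm absorbance ratio. Arachidonic acid at 40 uM (final) was turned over for 30 min at room temperature by 150 nM human 12hLO, pH 7.0 Hepes buffer, after 15 min compound preincubation.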
A549 viability = counter-screen for Nrf2 inhibitors: cytotoxicity in A549 cells. A549 ARE-Fluc cells, CellTiter-Fluor viability, 18-24 h. Potency, µM (titrated, usually from 46 µM), for inactives: at the top dose activity change, negative = cytotoxicity, usual class: inhibitors. 390,000 compounds, 0.16% hits. AID 504648; also: potency is read from the fitted curve at half-maximal effect; % is scaled to controls: 0 for no effect and ±100 for the full control effect
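Cytotoxicity counterscreen: CellTiter-Fluor fluorescence was measured in A549 ARE_Fluc cells after 18-24 h of compound exposure in a concentration series. The subsequent BugLite luminescent read reports ARE-luciferase activity.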
LDHA inh = blocks human lactate dehydrogenase A | purified LDHA, NADH/diaphorase-resazurin fluorescence; hits give low values | activity change, % (values are at about 110 or 230 µM) | 480,000 compounds, 0.15% hits; in the data active = activity change below about -30%; inconclusive = mostly about -25% to -30%;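 also: plate controls were DMSO wells for no effect and wells without enzyme for full effect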
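Resorufin fluorescence (ex540/em590), read at 0 and 20 min after diaphorase/resazurin addition, reports the NADH left after a 5 min room-temperature reaction of 2 nM human LDH5 with 0.06 mM NADH and 0.2 mM pyruvate.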
* hit, by the source's call. Unless noted, calls follow the shape of the dose curve; as a rule, active = well fitted curve in the direction sought with a large enough effect; inconclusive = small, poorly fitted or top-dose-only effect, or another doubt; inactive = no such curve, though single readings can be large; an effect the other way counts as inactive or inconclusive.

Results for CC(C)Cn1cc(C(=O)N2CCN(c3cccc(Cl)c3)CC2)c2c3ccccc3n(C)c2c1=O ?
Nrf2 activator: 4%; mIDH1 inhibitor: 20%; Nrf2 block: 21µM*; ALOX12 inh: -20%; A549 viability: inconclusive; LDHA inh: 7

Results for CCOc1ccc(C(CC(=O)O)NC(=O)c2ccccc2F)cc1 (stereo not given) ?
ALOX12 inh: inconclusive; LDHA inh: -1

How did [N-]=C=C1C(=S)NC(=O)[C@H]([n+]2ccccc2)[C@H]1c1ccc(Cl)cc1 do in these assays?
Nrf2 activator: 0%; mIDH1 inhibitor: -8%; Nrf2 block: 1%; ALOX12 inh: 10µM*; A549 viability: 0%; LDHA inh: 0

Results for CN1CCN(C(c2ccc(Br)cc2)c2cc(Cl)c3cccnc3c2O)CC1 (stereo not given) ?
Nrf2 activator: inconclusive; mIDH1 inhibitor: 3%; Nrf2 block: inconclusive; ALOX12 inh: 10µM*; A549 viability: inconclusive; LDHA inh: 18

What do the screens show for `Cc1cc(OCC(=O)Nc2cc(S(=O)(=O)N3CCOCC3)ccc2N2CCCC2)ccc1C(C)C`?
Nrf2 activator: -1%; mIDH1 inhibitor: 4%; Nrf2 block: 16µM*; ALOX12 inh: -8%; A549 viability: -21%; LDHA inh: -1

Results for Cc1nnc(N2C(=O)C(=O)/C(=C(/O)c3ccccc3)C2c2ccc(C(C)C)cc2)s1 (stereo not given) ?
ALOX12 inh: inconclusive; LDHA inh: 9

Results for CCC(C)NC(=O)c1cn(CC)c2ccc(S(=O)(=O)N3CCc4ccccc4C3)cc2c1=O (stereo not given) ?
Nrf2 activator: 0%; mIDH1 inhibitor: -9%; Nrf2 block: 23µM*; ALOX12 inh: -20%; A549 viability: -9%; LDHA inh: 5

Results for O=C(c1ccc2c(=O)n(CCc3ccccc3)c(=O)[nH]c2c1)N1CCN(c2ccc(Cl)cc2)CC1 ?
Nrf2 activator: 1%; mIDH1 inhibitor: -3%; Nrf2 block: inconclusive; ALOX12 inh: -22%; A549 viability: 4%; LDHA inh: -18

Results for CCc1ccc(/C=C/c2c[nH]c3ccccc23)[n+](CC)c1 ?
Nrf2 activator: 7%; mIDH1 inhibitor: 7%; Nrf2 block: 6.5µM*; ALOX12 inh: inconclusive; A549 viability: inconclusive; LDHA inh: -11

Results for COc1ccc(S(=O)(=O)Nc2cccc(N(C)S(C)(=O)=O)c2)cc1Br ?
Nrf2 activator: 3%; mIDH1 inhibitor: -2%; Nrf2 block: 18µM*; ALOX12 inh: -10%; A549 viability: -18%; LDHA inh: -6

How did CN(C)c1ccnc(-c2ccccc2C(F)(F)F)n1 do in these assays?
ALOX12 inh: 50µM*

What do the screens show for `CC(NC(=O)Cc1ccccc1)C12CC3CC(CC(C3)C1)C2` (stereo not given)?
ALOX12 inh: -30%; LDHA inh: -1

How did COc1ccc2c(Sc3ccc(Cl)cc3)c(C(=O)N3CCCCC3)[nH]c2c1 do in these assays?
Nrf2 activator: 0%; mIDH1 inhibitor: -6%; Nrf2 block: 21µM*; ALOX12 inh: inconclusive; A549 viability: -9%; LDHA inh: -2

What do the screens show for `CCN(CC)C(=O)c1csc(Nc2ccc(C)cc2)n1`?
Nrf2 activator: 2%; mIDH1 inhibitor: 9%; Nrf2 block: 6%; ALOX12 inh: -13%; A549 viability: -1%; LDHA inh: -6

What do the screens show for `CCN(CC)CCNC(=O)c1ccc2c(=O)n3nc(Nc4ccccc4OC)sc3nc2c1`?
Nrf2 activator: 8%; mIDH1 inhibitor: 9%; Nrf2 block: inconclusive; ALOX12 inh: -29%; A549 viability: 15µM*; LDHA inh: 6

Results for Cc1cc(C(=O)CSc2ccccc2Cl)c(C)[nH]1 ?
ALOX12 inh: -69%; LDHA inh: -2

Results for O=C(NC1(C(F)(F)F)N=C(c2ccccc2)N(Cc2ccco2)C1=O)c1ccc(F)cc1 (stereo not given) ?
ALOX12 inh: -8%; LDHA inh: 4
